TMEM16A inh – blocks the mouse calcium-activated chloride channel TMEM16A | Q8BHY3 | HEK293 TMEM16A/YFP iodide influx fluorescence, ionomycin | normalized B-score (activity score, 25-100; higher = stronger inhibition) at 10 µM | actives 1.2% (n = 310,000) | AID 588511;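 active = ratio plate-corrected score three or more library SD toward inhibition, starting fluorescence score within five deviations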;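 also: score derived from kinetic fluorescence span divided by baseline fluorescence per well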
m5-HT2A agonist – agonists of mouse serotonin 5-HT2A receptor (HTR2A). P35363. CHO-K1 mHTR2A beta-arrestin complementation, luminescence; percent of 30 µM serotonin response. activation, % at 7.6 µM. actives 0.66% (n = 360,000);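 active = activation above a run cutoff, the mean activation of all tested compounds plus 3 SD, cut at about 14% in these data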;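 also: 0% = plate median of compound wells and 100% = 30 µM serotonin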
TLR4-MyD88 BLA – blocks binding of human TLR4 to MyD88 | O00206+Q99836 | HeLa CL3-4 TLR4/MyD88 BLA complementation, FRET ratio | inhibition, % at 8.4 µM | AID 861 | actives 0.18% (n = 200,000); in the data active = inhibition above about 25%;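 also: 0% = vehicle and 100% = reference inhibitor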
Target sequence (O00206 whole entry, looked up): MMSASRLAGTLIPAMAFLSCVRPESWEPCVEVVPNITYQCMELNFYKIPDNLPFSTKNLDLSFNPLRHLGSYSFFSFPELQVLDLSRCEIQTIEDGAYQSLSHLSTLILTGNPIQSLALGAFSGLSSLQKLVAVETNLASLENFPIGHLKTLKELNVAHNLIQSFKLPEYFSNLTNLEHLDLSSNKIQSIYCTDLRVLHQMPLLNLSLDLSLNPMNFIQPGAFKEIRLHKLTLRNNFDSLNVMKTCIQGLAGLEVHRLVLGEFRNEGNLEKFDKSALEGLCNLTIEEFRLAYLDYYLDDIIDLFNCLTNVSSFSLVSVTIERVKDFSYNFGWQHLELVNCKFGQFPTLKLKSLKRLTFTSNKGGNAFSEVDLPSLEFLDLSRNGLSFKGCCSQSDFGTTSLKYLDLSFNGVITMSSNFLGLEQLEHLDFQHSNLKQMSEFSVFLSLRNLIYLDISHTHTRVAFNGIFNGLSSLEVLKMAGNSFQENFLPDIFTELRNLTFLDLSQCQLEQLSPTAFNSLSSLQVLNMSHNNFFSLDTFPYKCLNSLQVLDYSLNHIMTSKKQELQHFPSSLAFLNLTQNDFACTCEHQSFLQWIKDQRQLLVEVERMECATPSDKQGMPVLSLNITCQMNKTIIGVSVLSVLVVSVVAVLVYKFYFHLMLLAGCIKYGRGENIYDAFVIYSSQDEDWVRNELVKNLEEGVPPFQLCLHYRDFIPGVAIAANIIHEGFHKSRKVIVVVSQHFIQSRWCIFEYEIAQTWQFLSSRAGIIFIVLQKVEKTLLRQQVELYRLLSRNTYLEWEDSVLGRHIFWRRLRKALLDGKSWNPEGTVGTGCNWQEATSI
Target sequence (Q99836 whole entry, looked up): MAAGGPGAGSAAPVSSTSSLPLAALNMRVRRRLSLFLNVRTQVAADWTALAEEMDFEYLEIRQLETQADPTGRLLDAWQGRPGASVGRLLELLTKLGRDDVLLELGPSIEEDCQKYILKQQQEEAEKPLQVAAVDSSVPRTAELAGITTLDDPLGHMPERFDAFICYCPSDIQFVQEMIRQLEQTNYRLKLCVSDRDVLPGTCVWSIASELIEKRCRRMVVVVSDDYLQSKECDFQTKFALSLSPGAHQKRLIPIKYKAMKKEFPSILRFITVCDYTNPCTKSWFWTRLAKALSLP
ANO1 activ – activators or potentiators of mouse TMEM16A chloride channel | actives 0.3% (n = 340,000) | B-score at 10 µM | HEK293 TMEM16A/YFP-H148Q/I152L, iodide quench fluorescence; active compounds read low | Q8BHY3;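 active = fluorescence-ratio B-score plate-corrected deviation score at least 3 library SD below zero, with starting fluorescence score within 5 deviations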;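 also: channel opened by trigger with iodide after compound preincubation; score built on the fluorescence ratio of max minus min over baseline; more negative score means more quench and so TMEM16A activation or potentiation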
TLR9-MyD88 block – TLR9-MyD88 interaction inhibition. Q9NR96+Q99836. CHO BLA complementation TLR9-MyD88, CCF4 FRET ratio. inhibition, % at 4.98 µM. actives 0.21% (n = 340,000);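 active = inhibition above the mean over all tested compounds plus 3 SD, cut at about 21% in these data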;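 also: 0% = DMSO only wells and 100% = clavulanate BLA inhibitor control wells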
NOD2-RIPK2 inh – blocks binding of human NOD2 to RIPK2; O43353; CHO BLA complementation NOD2-RIPK2, CCF4 ratio; inhibition, % at 4.98 µM; actives 0.38% (n = 360,000); AID 624267; in the data active = inhibition above about 21%;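 also: 0% = vehicle only and 100% = reference blocker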
The depositor's hits bear a star. In the library only some 2.4% were active in any assay of this set; here they are far more common.

How did Cc1cccc(-c2nc(CCNC(=O)c3ccco3)cs2)c1 do in these assays?
m5-HT2A agonist: -5; TLR9-MyD88 block: 1; NOD2-RIPK2 inh: -13

What do the screens show for `CCc1ccc(S(=O)(=O)/N=C2\C=C(NS(=O)(=O)c3ccccc3)C(=O)c3ccccc32)cc1`?
m5-HT2A agonist: -5; ANO1 activ: inactive; TLR9-MyD88 block: 6; NOD2-RIPK2 inh: -1

What do the screens show for `NS(=O)(=O)c1cccc(NC(=O)COC(=O)/C(=C/c2cccs2)c2cccs2)c1`?
TMEM16A inh: inactive; m5-HT2A agonist: 3; TLR4-MyD88 BLA: 5; ANO1 activ: inactive; TLR9-MyD88 block: -1; NOD2-RIPK2 inh: 0

Results for CC1(C)CC2(C)CC(=O)C1C(C(=O)O)C2C(=O)O (configuration not stated) ?
m5-HT2A agonist: 3; TLR9-MyD88 block: -18; NOD2-RIPK2 inh: -9

Results for C/C(=N\NC(=O)c1ccc(O)cc1)c1ccc2c(c1)Nc1ccccc1S2 ?
TMEM16A inh: 25*; m5-HT2A agonist: -5; TLR4-MyD88 BLA: -2; ANO1 activ: inactive; TLR9-MyD88 block: 10; NOD2-RIPK2 inh: -1

Results for CC(=O)NC(c1ccccc1)c1c(O)ccc2ccccc12 (configuration not stated) ?
TMEM16A inh: inactive; m5-HT2A agonist: -3; TLR4-MyD88 BLA: 7; ANO1 activ: -6.5*; TLR9-MyD88 block: 4; NOD2-RIPK2 inh: -3

How did O=C(COC(=O)c1ccccc1Br)NCc1ccccc1 do in these assays?
TMEM16A inh: inactive; m5-HT2A agonist: -2; TLR4-MyD88 BLA: 3; ANO1 activ: inactive; TLR9-MyD88 block: -4; NOD2-RIPK2 inh: -5

What do the screens show for `O=C(CN1C(=O)NC2(CCSC2)C1=O)N1CCN(c2ccc(F)cc2)CC1` (configuration not stated)?
TMEM16A inh: inactive; m5-HT2A agonist: 2; TLR4-MyD88 BLA: -18; ANO1 activ: inactive; TLR9-MyD88 block: -8; NOD2-RIPK2 inh: 2

Results for CCOC(=O)c1cnc2ccc(OC)cc2c1Nc1ccc(N2CCN(C)CC2)cc1 ?
TMEM16A inh: inactive; m5-HT2A agonist: -5; ANO1 activ: inactive; TLR9-MyD88 block: 4; NOD2-RIPK2 inh: -7

How did CC(C)Cc1nc(N2CCN(C(=O)c3ccccc3)CC2)c(C#N)c2c1CCC2 do in these assays?
TMEM16A inh: inactive; m5-HT2A agonist: 4; TLR4-MyD88 BLA: -13; ANO1 activ: inactive; TLR9-MyD88 block: -15; NOD2-RIPK2 inh: -4

How did CC(C1CC1)N(Cc1ccccc1)C(=S)Nc1cccc(C(F)(F)F)c1 (configuration not stated) do in these assays?
TMEM16A inh: 100*; m5-HT2A agonist: -3; TLR4-MyD88 BLA: -2; ANO1 activ: inactive; TLR9-MyD88 block: -10; NOD2-RIPK2 inh: -3

What do the screens show for `c1ccc(Cn2nnnc2C(c2cccs2)N2CCc3ccccc3C2)cc1` (configuration not stated)?
TMEM16A inh: inactive; m5-HT2A agonist: -3; TLR4-MyD88 BLA: -9; ANO1 activ: inactive; TLR9-MyD88 block: -11; NOD2-RIPK2 inh: -9

What do the screens show for `N#C/C(=N\Nc1ccccc1)C(N)=S`?
TMEM16A inh: inactive; m5-HT2A agonist: 8; ANO1 activ: -16*; TLR9-MyD88 block: -7; NOD2-RIPK2 inh: -8

What do the screens show for `COc1cc(/C=C2/SC(=S)N(CC(=O)O)C2=O)ccc1OC(=O)c1ccco1`?
TMEM16A inh: inactive; m5-HT2A agonist: 0; ANO1 activ: -5.3*; TLR9-MyD88 block: 2; NOD2-RIPK2 inh: -11

What do the screens show for `Cc1nc2ccc(NC(=O)c3cccs3)cc2c(=O)n1Cc1ccc(Cl)cc1`?
TMEM16A inh: 100*; m5-HT2A agonist: -2; TLR4-MyD88 BLA: -1; ANO1 activ: inactive; TLR9-MyD88 block: -2; NOD2-RIPK2 inh: -18

Results for CCC(=O)NC1=C(NC(C)c2ccccc2)C(=O)c2ccccc2C1=O (configuration not stated) ?
TMEM16A inh: inactive; m5-HT2A agonist: 9; TLR4-MyD88 BLA: 2; ANO1 activ: inactive; TLR9-MyD88 block: -3; NOD2-RIPK2 inh: -7

How did COc1ccc(NC(=O)COc2ccccc2C)cc1S(=O)(=O)N1CCCCC1 do in these assays?
TMEM16A inh: inactive; m5-HT2A agonist: -14; ANO1 activ: inactive; TLR9-MyD88 block: 11; NOD2-RIPK2 inh: -7

Results for Nc1nonc1C(=O)NCCNCc1cc(Br)ccc1OCc1ccccc1F ?
TMEM16A inh: 100*; m5-HT2A agonist: -6; TLR4-MyD88 BLA: 9; ANO1 activ: inactive; TLR9-MyD88 block: -9; NOD2-RIPK2 inh: -1

How did CN(CC(=O)Nc1ccccc1N1CCOCC1)S(=O)(=O)c1ccc(F)cc1 do in these assays?
TMEM16A inh: 25*; m5-HT2A agonist: -3; TLR4-MyD88 BLA: -3; ANO1 activ: inactive; TLR9-MyD88 block: -5; NOD2-RIPK2 inh: -5

Results for Cc1nc2scc(C)n2c(=O)c1S(=O)(=O)NCc1ccccc1Cl ?
TMEM16A inh: inactive; m5-HT2A agonist: 3; ANO1 activ: inactive; TLR9-MyD88 block: 6; NOD2-RIPK2 inh: -2

Results for CCC(=O)Nc1ccc(C(=O)Nc2ccc(Br)cc2F)cc1 ?
TMEM16A inh: inactive; m5-HT2A agonist: -3; TLR4-MyD88 BLA: 8; ANO1 activ: inactive; TLR9-MyD88 block: -8; NOD2-RIPK2 inh: 3

Results for FC(F)(F)c1cccc(N2CCN(C(=S)NCC3CCCO3)CC2)c1 (configuration not stated) ?
TMEM16A inh: 25*; m5-HT2A agonist: -2; TLR4-MyD88 BLA: -10; ANO1 activ: inactive; TLR9-MyD88 block: -1; NOD2-RIPK2 inh: 3

What do the screens show for `Cc1nc(S(=O)(=O)N2CCOCC2)c(C#N)c(C)c1Cl`?
TMEM16A inh: inactive; m5-HT2A agonist: 6; TLR4-MyD88 BLA: -3; ANO1 activ: inactive; TLR9-MyD88 block: 1; NOD2-RIPK2 inh: -8

How did Cc1ccc(NC(=O)c2ccccc2NS(=O)(=O)c2ccc(Cl)s2)cc1S(=O)(=O)N1CCOCC1 do in these assays?
TMEM16A inh: 25*; m5-HT2A agonist: 2; TLR4-MyD88 BLA: -5; ANO1 activ: inactive; TLR9-MyD88 block: -13; NOD2-RIPK2 inh: -2

Results for COc1ccc2cc(CN(C(=O)Nc3ccccc3)C3CCCC3)c(=O)[nH]c2c1 ?
TMEM16A inh: inactive; m5-HT2A agonist: -2; TLR4-MyD88 BLA: 13; ANO1 activ: inactive; TLR9-MyD88 block: -1; NOD2-RIPK2 inh: 0

Results for COc1ccc(-c2nc(SCc3ccccc3)n(S(C)(=O)=O)n2)cc1 ?
TMEM16A inh: inactive; m5-HT2A agonist: -7; TLR4-MyD88 BLA: 11; ANO1 activ: inactive; TLR9-MyD88 block: 4; NOD2-RIPK2 inh: -2

Results for CC[C@@H](C(=O)[C@@H](C)[C@@H](O)[C@H](C)[C@@H]1O[C@@H]([C@@H](CC)C(=O)O)CC[C@@H]1C)[C@H]1O[C@]2(C=C[C@@H](O)[C@]3(CC[C@@](C)([C@H]4CC[C@](O)(CC)[C@H](C)O4)O3)O2)[C@H](C)C[C@@H]1C ?
m5-HT2A agonist: 23*; ANO1 activ: inactive; TLR9-MyD88 block: 1; NOD2-RIPK2 inh: -12

How did C/C(=N\NC(=O)C1CC1c1ccccc1)c1cccc([N+](=O)[O-])c1 (configuration not stated) do in these assays?
TMEM16A inh: 25*; m5-HT2A agonist: 2; TLR4-MyD88 BLA: -20; ANO1 activ: inactive; TLR9-MyD88 block: 5; NOD2-RIPK2 inh: -6

Bioassay records as filed in PubChem.
